# This is a sample that favours compounds with a hit; in the whole collection about 1.8% have one here.
# p53ts 39C kill = kills p53ts cells at the nonpermissive temperature | H1299-p53A138V viability at 39C, ATP luminescence, 24 h | Potency, µM (top dose mostly 46.1 µM), for inactives: top-dose activity change, negative = cell killing, usual class: cytotoxic | actives 1.5% (n = 130,000) | AID 902; further: on the % scale 0 is the no-effect control and ±100 the full control effect; nearly all actives have a fitted effect of over 55% in size
# Peg3 imprint = induces erasure of genomic imprints in mouse ES cells; Potency, µM (highest dose often 60.7 µM), for inactives: at the highest dose activity change, positive = activation, actives largely listed as activators; AID 1948; actives 0.02% (n = 110,000); mouse ES Peg3-LacZ reporter, beta-gal luminescence, 40 h
#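 Readout: BetaGlo luminescence (5 min, room temp) for LacZ from the normally silent maternal Peg3 allele in female Peg3LacZ-Neo ES cells. Cells 300/well, 40 h, 37C, 5% CO2. Data normalized per plate to negative controls.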
# p53ts 32C kill = kills p53ts cells at the permissive temperature; actives 0.93% (n = 130,000); Potency, µM (series often up to 46.1 µM), without a hit: at the highest dose activity change, negative = cytotoxicity, actives largely listed as cytotoxic; H1299-p53A138V at 32C, ATP luminescence viability, 24 h;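 further: 0% = DMSO and -100% = full killing by reference compound; nearly all actives have a fitted effect of over 55% in size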
#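 Viability by ATPlite luminescence after 24 h compound treatment (up to 46 uM) at the permissive 32C. Cells are H1299 carrying p53 A138V. Scale runs from DMSO basal to 100 uM tamoxifen as full kill; AC50 from Hill fits.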
# An asterisk follows results filed as active; u = inconclusive; x = no result given; [ ] = dose if it differs, or a comment. The call rests on the fitted dose curve; in most records, active means well fitted curve in the direction sought with a large enough effect; inconclusive means small, poorly fitted or top-dose-only effect, or another doubt; inactive means no such curve, though single readings can be large; an effect the other way counts as inactive or inconclusive. Potency means the concentration at half of the fitted maximal effect.
SMILES,p53ts 39C kill,Peg3 imprint,p53ts 32C kill
NC(=S)NCCC[C@@H](N)C(=O)O,4.9%,x,6.2%
CC(C)(C)c1ccc(C(=O)Nc2nnc3n2CCS3)cc1,12.6µM*,-19.6%[10.9 µM],u
COc1ccc(CCNC(=O)C2CCN(c3nc4ccccc4nc3C(F)(F)F)CC2)cc1OC,u,-6.1%[10.9 µM],-6.9%
CN(C)c1ccc(CN(Cc2ccco2)C(=O)COc2ccc(F)cc2)cc1,-23.8%,-14.2%[10.9 µM],13.5%
N[C@@H](Cc1nn[nH]n1)C(=O)O,2.7%[9.22 µM],u,-1.1%[9.22 µM]
Brc1cccc(-c2nnc(-c3ccccc3)o2)c1,-26.0%,-55.7%,u
COc1ccc(C(=O)Nc2ccccn2)cc1,17.1%,x,-1.5%
COc1ccc(O[C@H]2C=C[C@@H](c3ccccc3)O[C@@H]2CO/N=C(\C)CCN2CCCc3nc(C)c(C)cc32)cc1,11.4%[9.22 µM],x,-5.7%[9.22 µM]
CCOC(=O)c1cc(NC(=O)c2ccc(Cl)cc2)c(=O)n2c1oc1ccccc12,5.2%,3.7%[10.9 µM],-3.8%
CCCCCCCCCCCCCCCC(=O)O[C@H](CC(=O)O)C[N+](C)(C)C,u,-9.8%,12.6µM*
CCCS(=O)(=O)c1ncc(Cl)c(C(=O)N2CCN(c3ccc(OC)cc3)CC2)n1,12.6µM*,-36.9%[10.9 µM],u
COc1ccc(Nc2cc(C(=O)NCCCN(C)Cc3ccccc3)c3ccccc3n2)cc1,u,-11.4%[10.9 µM],u
C#CCCCO/N=C1/C[C@@H](O)[C@@H](O)[C@@H]2[C@@H]3C(=O)N([C@@H](C)c4ccccc4)C(=O)[C@H]3CC[C@@H]12,-5.5%[9.22 µM],x,-4.9%[9.22 µM]
C[C@H](OP(=O)(O)O)[C@H](N)C(=O)O,1.3%[9.22 µM],-16.0%[10.9 µM],-9.9%[9.22 µM]
CCOC(=O)c1cnc2c(-c3ccccc3)c(C)nn2c1N,-7.4%,3.5%,8.2%
Cc1cccc(C)c1NC(=O)Cn1nc(C)c2sc3ccccc3c2c1=O,-0.2%,-13.0%[10.9 µM],35.1%
COc1ccccc1NC(=O)CSc1nnc(-c2ccc(C)cc2)o1,6.31µM*,-89.8%,7.94µM*
COc1ccc(CCNC(=O)C(C)n2nc(C)c3sc4ccccc4c3c2=O)c(OC)c1 (stereo not drawn),12.6µM*,-21.4%[10.9 µM],u
O=C(CSc1ncc2c(n1)-c1cc(Cl)ccc1N(Cc1ccccc1F)S2(=O)=O)Nc1cccc(C(F)(F)F)c1,-25.4%,-4.7%[10.9 µM],2.1%
Cc1ccc2nc(-c3ccc(NC(=O)C(F)(F)F)cc3)sc2c1,1.58µM*,-61.4%[10.9 µM],3.16µM*
Cn1c(NCCCCO)nc2c1c(=O)n(Cc1ccc(Cl)cc1)c(=O)n2C,13.2%,11.2%[10.9 µM],4.8%
CC(=O)Nc1ccc(NC(=O)c2ccc3c(c2)CCN3S(=O)(=O)c2ccc(C)cc2)cc1,-13.3%,9.0%[10.9 µM],6.2%
COc1ccc(S(=O)(=O)Nc2cccc(-c3ccc(N4CCCCCC4)nn3)c2)cc1F,-26.1%,-5.2%[10.9 µM],-27.8%
c1ccc(-c2cccc(N3CCC4(CCNCC4)CC3)c2)cc1,15.8µM*,x,-7.2%
O=S(=O)(c1ccc(Oc2ccc(S(=O)(=O)N3CCOCC3)cc2)cc1)N1CCOCC1,-0.9%,-9.9%,-7.5%
SMILES,p53ts 39C kill,Peg3 imprint,p53ts 32C kill
c1ccc(-c2cccc(-c3ccccn3)n2)nc1,0.794µM*,-20.1%,u
CC(=O)Nc1cc(OC(C)=O)c2nonc2c1OC(C)=O,7.94µM*,-79.8%,3.16µM*
CCOC(=O)N/N=C1/C[C@@H](O)[C@@H](O)[C@@H]2[C@@H]3C(=O)N(CC)C(=O)[C@H]3CC[C@@H]12,6.0%[9.22 µM],x,7.1%[9.22 µM]
Cc1cc(N)n2ncc(-c3cccc(Br)c3)c2n1,-3.8%,-12.2%,-0.1%
CCOC(=O)c1sc(NC(=O)c2ccc(Cl)s2)cc1C,-23.3%,-26.5%,u
COCn1c(-c2ccc(OC)cc2)nc2ccccc21,11.2µM*,x,7.94µM*
COc1cccc2c1cc1c(=O)n(CC(=O)N3CCN(c4ccc(Cl)cc4)CC3)nc(C)n12,27.3%,17.6%[10.9 µM],-0.8%
COc1ccc(-c2cc3nc(-c4ccc(Br)cc4)cc(C(F)(F)F)n3n2)cc1,14.8%,9.8%[10.9 µM],-6.5%
N=C1S/C(=C\c2ccc(-c3cccc(Cl)c3)o2)C(=O)N1c1nccs1,0.2%,x,x
O=c1c2cnn(-c3ccc(F)cc3)c2ncn1Cc1cccc(Cl)c1,13.7%,3.9%[10.9 µM],-6.1%
COc1ccc(Cn2c(=O)c3ccccc3n3c(-c4cccc(OC)c4OC)nnc23)cc1,3.1%,-17.7%[10.9 µM],-5.7%
CN(C)CCOC(=O)c1ccc(N)cc1,-0.3%[9.22 µM],-5.2%[10.9 µM],-6.0%[9.22 µM]
Cc1ccc2oc3c(c(=O)c2c1)C(c1ccc(OCC(N)=O)cc1)N(Cc1ccc2c(c1)OCO2)C3=O (stereo not drawn),4.1%,-12.6%[10.9 µM],9.0%
Cc1ccc(-n2c(=O)c3ccc(C(=O)NCc4ccco4)cc3n(Cc3ccccc3Cl)c2=O)cc1,21.9%,14.4%[10.9 µM],1.5%
CCS(=O)(=O)c1ncc(N(Cc2cccc(F)c2)Cc2ccco2)c(C(=O)Nc2ccccc2Cl)n1,15.0%,-11.8%[10.9 µM],3.8%
Cc1ccc(CNS(=O)(=O)c2cc(C(=O)Nc3cccc(C(F)(F)F)c3)ccc2F)cc1,12.6µM*,-7.8%[10.9 µM],-18.4%
COc1ccc(CCNC(=O)c2cc(-c3ccc(C)cc3)nc3n[nH]c(-c4ccccc4)c23)cc1OC,-20.7%,-15.4%[10.9 µM],-10.7%
CC1CCN(CCCNC(=O)c2cc(Sc3ccc(F)cc3)nc3ccccc23)CC1,-30.0%,-14.3%[10.9 µM],-3.7%
CCCSc1ncc(Cl)c(C(=O)Nc2nc3ccc(OCC)cc3s2)n1,17.2%,14.4%[10.9 µM],6.0%
CCOc1ccc(/C=C/c2nc(C#N)c(N3CCN(c4ccccc4)CC3)o2)cc1,-7.6%,-3.9%[10.9 µM],0.2%
CC(=O)Nc1ccc(Nc2nc3c(S(=O)(=O)c4cccc(Cl)c4)nnn3c3ccsc23)cc1,-15.2%,-17.4%[10.9 µM],9.8%
COc1ccc(CNc2nc3c(-c4cccc(F)c4)nnn3c3ccccc23)cc1,12.6µM*,-8.3%[10.9 µM],u
CCN1C(=O)[C@H]2[C@H]3[C@H](O)[C@H](O)C/C(=N/OCc4ccccc4)[C@H]3CC[C@@H]2C1=O,14.2%[9.22 µM],x,7.3%[9.22 µM]
c1ccc2c(c1)Cn1c-2nc2ccccc21,7.94µM*,-89.2%,12.6µM*
COc1ccc(NC(=O)CSC2=Nc3ccccc3C3=NC(CCC(=O)NC4CCCCC4)C(=O)N23)cc1Cl (stereo not drawn),-29.2%,-1.8%[10.9 µM],4.5%
SMILES,p53ts 39C kill,Peg3 imprint,p53ts 32C kill
COc1ccc(-c2cc(C(=O)NCCc3ccccc3)c3c(-c4ccc(Cl)cc4)[nH]nc3n2)cc1,12.6µM*,-27.2%[10.9 µM],12.6µM*
CCOc1ccc(C2CC(=O)N(c3cccc(F)c3)C3=C2C(=O)OC3)cc1 (stereo not drawn),18.2%,9.7%[10.9 µM],-2.2%
CN(c1ccccc1C(=O)Nc1ccc2c(c1)OCO2)S(C)(=O)=O,8.9%,9.7%,2.7%
Cc1cc(C)c(NC(=O)Cn2c(=O)n(Cc3ccc(C(=O)NCc4ccco4)cc3)c(=O)c3sccc32)c(C)c1,25.1µM*,8.2%[10.9 µM],u
CN1[C@@H]2CC[C@@H]1CC(OC(=O)[C@H](CO)c1ccccc1)C2 (stereo partly drawn),x,9.5%,x
COc1ccc(/C=C2\SC(=N)N(c3nccs3)C2=O)cc1OC,14.1µM*,x,u
